Laboratory results as given in PubChem BioAssay AID1861 (The Scripps Research Institute Molecular Screening Center, 2009).
Screen size: about 290,000 compounds; about 3,100 (1.1%) were called active. Cut-off read from the data, not from the text of the source: active = inhibition above about 16% (passing the limit was not always enough); inactive = the rest. Shown is part of a subset that was picked to be rich in actives.

Target: Neuropeptides B/W receptor type 1 (Homo sapiens) (UniProt P48145)
Sequence (P48145 whole entry, looked up): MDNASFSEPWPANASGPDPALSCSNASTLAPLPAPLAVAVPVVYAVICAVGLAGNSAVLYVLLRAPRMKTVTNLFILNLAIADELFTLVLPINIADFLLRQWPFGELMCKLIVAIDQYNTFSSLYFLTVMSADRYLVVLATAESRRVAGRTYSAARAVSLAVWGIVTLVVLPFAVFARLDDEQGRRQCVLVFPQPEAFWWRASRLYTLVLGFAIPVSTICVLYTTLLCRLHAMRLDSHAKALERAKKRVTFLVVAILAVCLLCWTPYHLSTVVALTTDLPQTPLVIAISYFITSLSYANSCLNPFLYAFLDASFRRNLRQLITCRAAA
Assay: GPR7 receptor antagonists, primary screen, cell-based, fluorescence, single concentration (AID 1861);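 note: cells stimulated with the agonist NPW; 0% = agonist with vehicle and 100% = vehicle without agonist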
Conditions: GPR7-expressing cells, fluorescence antagonist assay; at 4.4 µM; active compounds read high

Which inhibition does the source give for COc1cc(-c2nn3c(-c4cccc(C)c4)nnc3s2)cc(OC)c1OC here?
The inhibition was 12.2% (inactive).

CCC(C(=O)Nc1ccc2c(c1)OCCO2)c1ccccc1 (stereo not given) was tested. Which inhibition did it give?
Its inhibition is -8.4% (inactive).

How did the inhibition turn out when COc1cccc(NC(=O)CN2CCN(c3nc(-c4cccc(OC)c4)cs3)CC2)c1 was run?
Its inhibition is -9.85% (inactive).

How did the inhibition turn out when Cc1ccccc1CN1CCNC(=O)C1CC(=O)NCCC1=CCCCC1 (stereo not given) was run?
The inhibition was -1.59% (inactive).

O=C(NCCNc1ccccc1[N+](=O)[O-])c1ccccc1F was tested. Which inhibition did it give?
Its inhibition is 2.99% (inactive).

How did the inhibition turn out when CN1CCNC(=O)C1CC(=O)NCCC1=CCCCC1 (stereo not given) was run?
Its inhibition is 18.4% (active).

How did the inhibition turn out when N#Cc1c(Cl)nc(-c2cccnc2)nc1-c1ccccc1 was run?
The inhibition was 4.22% (inactive).

Cc1ccc(S(=O)(=O)n2cnc3ccccc32)c(C)c1 was tested. Which inhibition did it give?
Its inhibition is 35.5% (active).

For Cc1cc(-c2n[nH]c(=S)n2/N=C/C(Br)=C/c2ccccc2)n[nH]1, which inhibition is on record?
Its inhibition is 4.93% (inactive).

For CC1CN(C(=O)CCC(=O)NCCCN2CCC(Cc3ccccc3)CC2)c2cc(Cl)ccc2O1 (stereo not given), which inhibition is on record?
Its inhibition is 25.7% (active).

How did the inhibition turn out when Cc1ccc(C)c(SCc2nc3sc(C(=O)O)c(C)c3c(=O)[nH]2)c1 was run?
Its inhibition is -16.9% (inactive).

How did the inhibition turn out when Cc1cc(NC(=O)Nc2c[nH]c(=O)[nH]c2=O)ccc1Br was run?
Its inhibition is -12.8% (inactive).

NC(=O)COc1ccccc1C(=O)NC12CC3CC(CC(C3)C1)C2 was tested. Which inhibition did it give?
Its inhibition is -4.36% (inactive).

How did the inhibition turn out when CCCC(=O)Nc1ccc(Cl)c(NC(=O)c2ccc(Br)o2)c1 was run?
The inhibition was -14% (inactive).

Which inhibition does the source give for Brc1ccccc1CN1CCC(Cc2ccccc2)CC1 here?
Its inhibition is -13.6% (inactive).

With Clc1ccc(-c2cc(C3CCNCC3)[nH]n2)c(Cl)c1 as the molecule, how does the inhibition read?
The inhibition was 28.3% (active).

Which inhibition does the source give for O=C(NCCCNc1ccc([N+](=O)[O-])cc1Cl)c1ccccc1F here?
Its inhibition is 5.46% (inactive).

For CCc1c(C)nc2c(-c3ccccc3)c(C)nn2c1Nc1ccc(NC(C)=O)cc1, which inhibition is on record?
The inhibition was 27.4% (active).

Which inhibition does the source give for CS(=O)(=O)Nc1cccc(C2=NN(S(=O)(=O)c3ccccc3)C(c3cccs3)C2)c1 (stereo not given) here?
The inhibition was 30% (active).

Which inhibition does the source give for CN(C)CCCN(C(=O)c1ccc(S(=O)(=O)N2CCCCCC2)cc1)c1nc2ccc(Br)cc2s1 here?
Its inhibition is 28.6% (active).

Which inhibition does the source give for O=C(c1cc2ccccc2o1)N1CCN(Cc2ccccc2)CC1 here?
Its inhibition is -6.86% (inactive).

c1ccc2c(c1)CSc1sccc1C2=C1CCNCC1 was tested. Which inhibition did it give?
The inhibition was 24.5% (active).

How did the inhibition turn out when O=[N+]([O-])c1ccc(NC(=S)N2CCN(c3ccccn3)CC2)cc1 was run?
The inhibition was -5.44% (inactive).

Which inhibition does the source give for COc1ccc(C(CNCC(=O)Nc2ccccc2F)N(C)C)cc1 (stereo not given) here?
The inhibition was 0.06% (inactive).

O=c1c([N+](=O)[O-])cc(C(F)(F)F)cn1Cc1cccc(Cl)c1 was tested. Which inhibition did it give?
The inhibition was 1% (inactive).

CC(NC(=O)c1cc(=O)[nH]c2ccccc12)c1ccc(F)cc1F (stereo not given) was tested. Which inhibition did it give?
Its inhibition is 0.31% (inactive).

For OC(COc1ccc(Br)cc1)CN1CCCC1 (stereo not given), which inhibition is on record?
Its inhibition is -9.13% (inactive).

COc1ccccc1N1CCN(c2ncnc3sc(C)c(-c4ccccc4)c23)CC1 was tested. Which inhibition did it give?
The inhibition was 27% (active).

With CCN(CC)S(=O)(=O)c1ccc(C(=O)N2CCN(C3=NS(=O)(=O)c4ccccc43)CC2)cc1 as the molecule, how does the inhibition read?
Its inhibition is -4.91% (inactive).

For Cc1cccc(NC(=O)C(C)SCc2ccccc2)c1 (stereo not given), which inhibition is on record?
The inhibition was -8.07% (inactive).

With OC(CNCc1ccc2c(c1)OCO2)COc1ccccc1 (stereo not given) as the molecule, how does the inhibition read?
The inhibition was -0.63% (inactive).

Which inhibition does the source give for COc1ccc(C(CCNCc2ccccc2F)c2ccc(F)cc2)cc1 (stereo not given) here?
Its inhibition is 27.6% (active).

For CCOC(=O)C1(CCOC)CCN(Cc2cc3ccccc3s2)CC1, which inhibition is on record?
The inhibition was -2.08% (inactive).

Cc1cc(C)c(C(=O)CSc2nc(C)cc(=O)[nH]2)c(C)c1 was tested. Which inhibition did it give?
Its inhibition is 5.17% (inactive).

For Cn1cc(CNC(=O)c2ccc(OC3CCN(Cc4ccccn4)CC3)cc2)cn1, which inhibition is on record?
The inhibition was -5.98% (inactive).

O=C(Nc1ccc(-c2ccc3nncn3n2)cc1)C1CCCCC1 was tested. Which inhibition did it give?
Its inhibition is -11.2% (inactive).

For O=C(C1CC(=O)N(c2ccc(Br)cc2)C1)N1CCCC1 (stereo not given), which inhibition is on record?
Its inhibition is -7.92% (inactive).

For CN(C)c1nc(=Nc2cccc(Cl)c2)ss1, which inhibition is on record?
The inhibition was -8.61% (inactive).

With COc1ccc(N2C(=O)c3ccccc3NC2c2ccc(OC)c(CN3CCOCC3)c2)cc1 (stereo not given) as the molecule, how does the inhibition read?
Its inhibition is -11.4% (inactive).

How did the inhibition turn out when CC1C(=O)Nc2ccccc2N1C(=O)c1c(F)cccc1F (stereo not given) was run?
The inhibition was -14.5% (inactive).

How did the inhibition turn out when CC1=C(C(=O)OC(C)(C)C)C(c2ccc(Br)cc2)NC(=O)N1CCCC(=O)O (stereo not given) was run?
Its inhibition is -5.35% (inactive).

Which inhibition does the source give for O=S(=O)(c1ccc(OCC(O)CN2CCN(c3ccccc3Cl)CC2)cc1)N1CCOCC1 (stereo not given) here?
Its inhibition is 26% (active).

N#Cc1ccccc1NC(=O)c1ccc2c(c1)OCO2 was tested. Which inhibition did it give?
Its inhibition is -3.22% (inactive).

For CC1=CCC2C(=O)N(c3cccc(C(=O)NC(C)c4ccccc4)c3)C(=O)C2C1 (stereo not given), which inhibition is on record?
The inhibition was 0.74% (inactive).

With COc1cc(OC)c(NC(=O)C2CCCN2C(=O)OCc2ccccc2)cc1Cl (stereo not given) as the molecule, how does the inhibition read?
Its inhibition is 3.66% (inactive).

For CCN(CC)c1ccc([N+](=O)[O-])cc1C(=O)O, which inhibition is on record?
The inhibition was -0.91% (inactive).

How did the inhibition turn out when C[C@@H]1C[C@@H]2O[C@H]2/C=C\C=C\C(=O)Cc2c(Cl)c(O)cc(O)c2C(=O)O1 was run?
The inhibition was -17.8% (inactive).

How did the inhibition turn out when COc1cccc(C2CC(c3ccccc3)=NN2S(=O)(=O)c2ccccc2)c1OC (stereo not given) was run?
The inhibition was 19.8% (active).

Which inhibition does the source give for O=C(Cc1nn[nH]n1)NCCC1=CCCCC1 here?
Its inhibition is -14.2% (inactive).

Which inhibition does the source give for COC(=O)c1ccc(CN2CCCC(C(=O)Nc3cccc(-n4cnnn4)c3)C2)cc1 (stereo not given) here?
Its inhibition is -3.8% (inactive).

Which inhibition does the source give for CCOC(=O)Cn1c(CN(Cc2ccccc2)Cc2ccccc2)nc2c1c(=O)[nH]c(=O)n2C here?
The inhibition was -9.45% (inactive).

For CCCNC(=O)C(=O)Nc1cc2c3c(c1)CCC(=O)N3CCC2, which inhibition is on record?
Its inhibition is -11.2% (inactive).

CCn1c(CC(=O)Nc2ccccc2)nnc1SCC(=O)N1CCOCC1 was tested. Which inhibition did it give?
Its inhibition is -9.92% (inactive).

Which inhibition does the source give for CN(C)S(=O)(=O)N1CCC(Oc2cccc(C(=O)NCCCC3CCCC3)c2)CC1 here?
Its inhibition is 34.4% (active).

CSc1nc2ccc(S(=O)(=O)N3CCc4ccccc43)cc2s1 was tested. Which inhibition did it give?
Its inhibition is -0.77% (inactive).

CCC(=O)NC(Nc1nc2ccc(C)cc2s1)(C(=O)OC)C(F)(F)F (stereo not given) was tested. Which inhibition did it give?
Its inhibition is -6.22% (inactive).

With COc1cccc(-c2cc(C(=O)N3CCN(c4ccccc4OC)CC3)no2)c1 as the molecule, how does the inhibition read?
The inhibition was -15.8% (inactive).

COc1ccc2c(c1)c(C(=O)N/N=C/c1cccs1)c(C)n2C was tested. Which inhibition did it give?
The inhibition was -1.8% (inactive).

For COc1ccccc1/C=N\Nc1cc(C)nc(-n2nc(C)cc2C)n1, which inhibition is on record?
The inhibition was -14.4% (inactive).

With Cc1ccc(C(=O)NCCN2CCOCC2)cc1C as the molecule, how does the inhibition read?
The inhibition was 3.82% (inactive).
